Shown are actives, neighbours in structure and some others; about 19% of the full set was active somewhere.
HT1080 IDH1KD tx: HT-1080 IDH1 knockdown cell toxicity (counter line); HT-1080 IDH1 knockdown viability, ATP luminescence, 48 h; Potency, µM (series often up to 46.1 µM), for inactives: top-dose activity, negative = toxicity, most hits filed as cytotoxic; actives 2% (n = 360,000); AID 686971;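 note: 0% = DMSO wells and -100% = cell-free medium wells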
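Viability of IDH1-knockdown HT-1080 fibrosarcoma cells was assessed by CellTiter-Glo after 48 h at 37 °C with titrated compound; concentration-effect curves were classified by fit quality and response size.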
DT40 TDP1 no CPT: qHTS for Inhibitors of human tyrosyl-DNA phosphodiesterase 1 (TDP1): qHTS in cells in absence of CPT; DT40 Tdp1-/- hTDP1 cells, no CPT, ATP luminescence, 48 h; Potency, µM (titrated, usually from 46.2 µM), for the others: top-dose activity change, negative = growth inhibition, actives largely listed as inhibitors; actives 15% (n = 420,000); note: nearly all actives have a fitted effect of over 55% in size
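Chicken DT40 Tdp1-/- cells complemented with human TDP1, screened without camptothecin (DMSO vehicle only), 400 cells/well. Compounds pin-transferred, cells incubated at 37 °C for at least 48 hr. Growth read as ATP-dependent luminescence (CellTiter-Glo, 30 min at RT).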
TDP1 cell CPT: growth inhibition of DT40 Tdp1-/-;hTDP1 cells with camptothecin (screen for TDP1 inhibitors); chicken DT40 Tdp1-/-;hTDP1 cells + 20 nM CPT, ATP luminescence, 48 h; Potency, µM (series often up to 46.2 µM), without a hit: at the top dose activity change, negative = growth inhibition, hits mostly inhibitors; actives 12% (n = 420,000); note: nearly all actives have a fitted effect of over 55% in size
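Cell growth measured by CellTiter-Glo luminescence after a minimum 48 h, 37 C compound exposure with 20 nM CPT in Tdp1-knockout DT40 cells stably expressing hTDP1, seeded 400/well; qHTS titration format.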
HT1080-NT tox: kills 2HG-producing HT-1080-NT fibrosarcoma cells. actives 1.6% (n = 360,000). Potency, µM (top dose mostly 46.1 µM), for the others: at the top dose activity, negative = less viability, usual class: cytotoxic. AID 686970. HT-1080-NT fibrosarcoma viability, CellTiter-Glo ATP luminescence, 48 h;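 note: NT is the 2HG producing partner of a matched IDH1 knockdown line; 0% = DMSO-treated cells and -100% = media-only wells without cells; nearly all actives have a fitted effect of over 55% in size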
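HT-1080-NT; 750 cells/well; 5% FBS RPMI; 48 h compound, 37 degrees C; CellTiter-Glo luminescence; curve fitting and curve-class assignment.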
KB-3-1 cytotox: KB-3-1 parental cell cytotoxicity | actives 1.4% (n = 400,000) | KB-3-1 viability, CellTiter-Glo ATP luminescence, 72 h | Potency, µM (highest dose often 46.1 µM), usual class: cytotoxic | AID 1347075; note: nearly all actives have a fitted effect of over 60% in size
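Cells are dispensed, compounds pinned in, plates held at 37 °C for 72 h, then CellTiter-Glo is added and luminescence read after 10 minutes. Cell line: parental KB-3-1 in phenol-red-free DMEM, 10% FBS.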
KB-V1 cytotox: kills drug-selected multidrug resistant KB-V1 cells; KB-V1 MDR cells viability, CellTiter-Glo, 72 h; Potency, µM (top dose mostly 46.1 µM), most hits filed as cytotoxic; actives 3.4% (n = 400,000); AID 1347076; note: nearly all actives have a fitted effect of over 60% in size
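Compound-treated KB-V1 multidrug-resistant cells, 72 h, 37 degrees C; viability by CellTiter-Glo. Fitted qHTS curves give the values.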
* hit, by the source's call; i = inactive; ? = inconclusive; / = no result shown; ! = a repeat was not active; [ ] = remark or other dose. Calls come from the whole dose curve; as a rule, active = well fitted curve in the direction sought with a large enough effect; inconclusive = small, poorly fitted or top-dose-only effect, or another doubt; inactive = no such curve, though single readings can be large; an effect the other way counts as inactive or inconclusive. Unless noted, % is set by controls: 0 for no effect and ±100 for the full control effect; potency is the fitted concentration of half-maximal effect.

SMILES | HT1080 IDH1KD tx | DT40 TDP1 no CPT | TDP1 cell CPT | HT1080-NT tox | KB-3-1 cytotox | KB-V1 cytotox
CCN1C(=O)/C(=C\C=C\c2ccccc2[N+](=O)[O-])SC1=S | -25% | 12µM* | 26µM* | -4% | ? | ?
Cc1nc2ccccc2c(=O)n1/N=C/c1ccccc1OC(F)F | 3% | -24% | -17% | -6% | i | i
Cn1c2ccccc2c(=O)c2c(=O)n(C3CCCCCC3)c(C3CCCCC3)nc21 | 4% | 13µM* | 15µM* | 0% | ? | ?
COc1ccccc1CNC(=O)c1cc2c(s1)-c1ccccc1OC2 | / | ? | ? | / | i | ?
CC(=O)C1=CCC(c2ccc(Cl)cc2)N(S(=O)(=O)c2ccccc2)C1 (stereo not drawn) | -21% | 18µM* | 21µM* | -28% | ? | i
O=C(CCCN1C(=O)C(=Cc2ccc3c(c2)OCO3)SC1=S)Nc1ccc(C(=O)O)c(O)c1 | 10% | -2% | ? | 1% | i | i
O=C(O)CC/C(=N\NC(=O)CNC(=O)c1ccc(F)cc1)c1ccccc1 | 10% | 5% | 2% | 9% | i | i
CCC1CN(C(=O)N2CCC(C(=O)NCc3cccc(F)c3)CC2)c2cc(C)ccc2O1 (stereo not drawn) | / | 16µM* | 21µM* | / | / | /
CC1Nc2nc(N(C)C)[nH]c(=O)c2NC1C (stereo not drawn) | 19% | ? | 26µM* | 19% | i | i
COc1cccc(/C=N/Nc2ncnc3scc(-c4ccccc4)c23)c1OC | 11µM* | 18µM* | ? | 20µM* | i | i
CC(C)(C)C(=O)Nc1ccc(-c2nc3ccc(NC(=O)C(C)(C)C)cc3[nH]2)cc1 | / | 1.2µM* | 0.65µM* | / | / | /
Nn1c(SCC(=O)Nc2ccc3c(c2)OCO3)nnc1-c1cccc(Cl)c1 | -18% | -17% | -22% | -15% | i | i
COc1ccc(-c2ccc(CN3C(C(C)C)C(=O)N(Cc4cn(CC5CCCCC5)nn4)CCS3(=O)=O)cc2)cc1OC (stereo not drawn) | -13% | 1.6µM* | ? | -5% | i | i
Cc1cc(C(=O)COc2ccc(C#N)cc2)c(C)n1-c1ccc2c(c1)OCO2 | -13% | 9.2µM* | 9.2µM* | -1% | ? | i
CC(C)CCCC(C)NC(C)C (stereo not drawn) | / | -4% | 21% | / | / | /
CN(CCCC(=O)NCc1ccc2c(c1)OCO2)S(=O)(=O)c1ccc([N+](=O)[O-])cc1 | -1% | 23µM* | ? | 0% | / | /
COc1ccc(-c2cc3c(=O)n(CC(=O)Nc4cc(F)ccc4F)ccn3n2)cc1OC | / | -16% | -9% | / | ? | i
O=C(CSc1nc2c([nH]c3ccccc32)c(=O)n1-c1ccc(F)cc1)N1CCCc2ccccc21 | / | -14% | ? | / | i | ?
CC(C)CCCC(C)CCCC(C)CCCCC(C)CCCC(C)CCCC(C)C (stereo not drawn) | / | -3% | 1% | / | / | /
Cc1ccc(CCNC(=O)CCn2c(=O)c3cccn3c3ccc(F)cc32)cc1 | -13% | 18µM* | ? | -5% | i | ?
Cc1ccc(S(=O)(=O)N(CCC(=O)NCc2ccccc2F)c2ccccc2)cc1 | 1% | ? | ? | 8%[9.24 µM] | i | i
Cc1ccc(C(=O)Nc2nc3nc(C)cc(=O)n3[nH]2)cc1 | / | -3% | 1% | / | / | /

Assay outcomes: PubChem BioAssay, National Center for Advancing Translational Sciences (NCATS)
